Measurements: PubChem BioAssay AID1209 (Sanford-Burnham Center for Chemical Genomics, 2008)
Out of some 190,000 compounds screened, about 810 (0.43%) were called active. This is one part of a sample in which actives are shown more often than they occur. Rule as the data show it: active = inhibition above about 50%; inactive = the rest.

Molecular target: Mannose-6-phosphate isomerase (Homo sapiens) (UniProt P34949)
Test: MPI enzyme activity inhibition – biochemical, fluorescence intensity, coupled assay, primary screen (AID 1209);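 also: plate controls were DMSO vehicle for no effect and wells lacking substrate for full effect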
Conditions: purified PMI enzyme, at 20 µM, active compounds read high

Chain of Mannose-6-phosphate isomerase (Homo sapiens) (P34949 whole entry, looked up): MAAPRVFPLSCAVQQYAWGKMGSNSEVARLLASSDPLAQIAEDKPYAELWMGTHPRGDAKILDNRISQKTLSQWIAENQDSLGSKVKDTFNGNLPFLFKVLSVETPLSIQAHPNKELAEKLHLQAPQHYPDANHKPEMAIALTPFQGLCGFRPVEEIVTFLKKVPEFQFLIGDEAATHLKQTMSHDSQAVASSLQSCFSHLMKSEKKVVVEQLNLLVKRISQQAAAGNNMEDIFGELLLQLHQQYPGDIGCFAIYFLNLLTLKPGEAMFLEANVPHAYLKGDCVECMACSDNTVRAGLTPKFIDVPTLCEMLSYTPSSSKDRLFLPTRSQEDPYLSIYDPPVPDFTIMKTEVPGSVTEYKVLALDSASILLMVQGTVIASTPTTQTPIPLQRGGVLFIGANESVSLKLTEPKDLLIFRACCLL

inhibition, active:
COc1cc(OC)c(-c2c3cc(O)c(=O)cc-3oc3cc(O)c(O)cc23)cc1OC 73.9%
O=c1c2c([N+](=O)[O-])cc([N+](=O)[O-])cc2sn1-c1ccc(Br)cc1 109%
CCOC(=O)c1c2ccc(OCC(=O)N/N=C/c3ccccc3C(F)(F)F)cc2n2ccccc12 59.8%
CCOC(=O)N1CCN(C(c2cccnc2)c2ccc3cccnc3c2O)CC1 (centres undefined) 60.4%
Clc1nssc1=Nc1ccc(Br)cc1 81.6%
CC[n+]1ccc(C[n+]2ccccc2)c2ccccc21 96.8%
Nc1cc2nsnc2cc1Br 61%
O=C(CN1CCN(c2ccccc2)CC1)Nc1ccc(-n2cnnn2)cc1 108%
COc1ccccc1/C=N/Nc1cc(N(C)C)nc(N(C)C)n1 60.4%
Cc1ccc(NC(=S)Nn2cnnc2)cc1 61.8%

inhibition, inactive:
Cc1ccc(C)c(N2C(=N)S/C(=C\c3ccc(-c4ccccc4C(=O)O)o3)C2=O)c1 18.5%
O=C(CSc1ncnc2c1oc1ccccc12)OCc1ccccc1 22.9%
Cc1cc(OCC(=O)NCc2ccncc2)ccc1Cl 1%
O=C(N/N=C/c1c[nH]c2ccccc12)c1sc2ccccc2c1Cl 17.1%
CCn1c(CNC(=O)Cc2ccc(OC)cc2)nnc1SCCOc1ccccc1 -11.5%
Cc1ccc(S(=O)(=O)/N=C2/C=C(C3C(=O)CC(C)(C)CC3=O)C(=O)c3ccccc32)cc1 9.6%
Oc1ccc(/C=N/NC(=S)NCCN2CCOCC2)c(O)c1 -8.8%
Cc1nnc(N/N=C/c2ccc(-c3ccc(Br)cc3)o2)n1N -11.5%
CSc1ccccc1NC(=O)CN(C)Cc1ccc(Br)cc1 16%
O=C(CCNc1cccc(F)c1)c1cccc([N+](=O)[O-])c1 37.8%
O=C(CSc1ncccn1)N1CCN(C(c2ccccc2)c2ccccc2)CC1 20.8%
O=C(CSCc1ccc(Br)cc1)N=Nc1c(O)[nH]c2ccccc12 4.5%
C/C(=N\NC(=O)c1ccc([N+](=O)[O-])cc1)c1cccc([N+](=O)[O-])c1 3.4%
CC1(C)CC(N2CCCCC2)=CC(=[N+]2CCCCC2)C1 34.9%
O=C(N/N=C/c1coc2ccccc2c1=O)c1ccccc1Br -7.2%
COc1ccc(N2C(=O)CN(Cc3cc(OC)c(OC)c(OC)c3)C2=S)cc1 -2.4%
O=c1/c(=C\c2cccnc2)sc2nc3ccccc3n12 7%
Cn1c(=O)n(Cc2ccc(F)cc2)c(=O)c2c1nc1n2CCCN1C1CCCCC1 6%
Cn1cnnc1SCc1nc(N)nc(Nc2ccccc2)n1 0.3%
CC(C)(Cc1ccc(O)cc1)NC(=O)CC(=O)N=Nc1c(O)[nH]c2ccc(Br)cc12 1.3%
COc1ccc(/C=N/NC(=O)c2nc(-c3ccccc3)n(-c3ccccc3)n2)cc1 17%
COc1cc(/C=N/N=C(/N)c2nonc2N)cc(Br)c1OCc1cccc(C)c1 16.3%
COc1ccc(NC(=O)CSc2nnc(Cn3cnc4ccccc43)o2)cc1 4.8%
COc1ccc(Cn2c(C)c(C)c(C#N)c2NC(=O)Nc2cccc(C)c2)cc1 -1.9%
COc1ccc(/C=N/NC(=O)c2ccccc2)cc1CN1CCN(c2ccc(F)cc2)CC1 -6.3%
Cc1nnc(SCC(=O)Nc2ccc3c(c2)OCCO3)n1N 11.3%
COc1cc(/C=C2\NC(=S)N(C)C2=O)ccc1O -2.1%
O=C(CN1CCCc2ccccc21)NCc1ccccc1Cl -13.5%
NC1=Nc2cccc3cccc1c23 12.8%
